Results as given in PubChem BioAssay.
Records with an inconclusive call do not appear. Calls of active or inactive are those of the source. Cut-off read from the data, not from the text of the source, unless noted: active = inhibition above about 30%; inactive = the rest.

Key:
[1] = reducers of endogenous Her2 protein level, primary screen, SKBR3 breast tumor cells, AlphaScreen, ATP viability (AID 461;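 active = Her2 level under about 52% in both replicate screens, with viability over 70% of control, limit read from the data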;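 for Her2 level: lower value means less Her2 protein in the cells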;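 for viability: percent of carrier control wells set as 100% viability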); settings: 18-24 h, measured here: SKBR3 viability, ATP luminescence, at 10 µM
[2] = target: Receptor tyrosine-protein kinase erbB-2 (Homo sapiens) (UniProt P04626); experiment: as above; settings: 18-24 h, at 10 µM, stronger effect = lower value
Chain of Receptor tyrosine-protein kinase erbB-2 (Homo sapiens) (P04626 whole entry, looked up): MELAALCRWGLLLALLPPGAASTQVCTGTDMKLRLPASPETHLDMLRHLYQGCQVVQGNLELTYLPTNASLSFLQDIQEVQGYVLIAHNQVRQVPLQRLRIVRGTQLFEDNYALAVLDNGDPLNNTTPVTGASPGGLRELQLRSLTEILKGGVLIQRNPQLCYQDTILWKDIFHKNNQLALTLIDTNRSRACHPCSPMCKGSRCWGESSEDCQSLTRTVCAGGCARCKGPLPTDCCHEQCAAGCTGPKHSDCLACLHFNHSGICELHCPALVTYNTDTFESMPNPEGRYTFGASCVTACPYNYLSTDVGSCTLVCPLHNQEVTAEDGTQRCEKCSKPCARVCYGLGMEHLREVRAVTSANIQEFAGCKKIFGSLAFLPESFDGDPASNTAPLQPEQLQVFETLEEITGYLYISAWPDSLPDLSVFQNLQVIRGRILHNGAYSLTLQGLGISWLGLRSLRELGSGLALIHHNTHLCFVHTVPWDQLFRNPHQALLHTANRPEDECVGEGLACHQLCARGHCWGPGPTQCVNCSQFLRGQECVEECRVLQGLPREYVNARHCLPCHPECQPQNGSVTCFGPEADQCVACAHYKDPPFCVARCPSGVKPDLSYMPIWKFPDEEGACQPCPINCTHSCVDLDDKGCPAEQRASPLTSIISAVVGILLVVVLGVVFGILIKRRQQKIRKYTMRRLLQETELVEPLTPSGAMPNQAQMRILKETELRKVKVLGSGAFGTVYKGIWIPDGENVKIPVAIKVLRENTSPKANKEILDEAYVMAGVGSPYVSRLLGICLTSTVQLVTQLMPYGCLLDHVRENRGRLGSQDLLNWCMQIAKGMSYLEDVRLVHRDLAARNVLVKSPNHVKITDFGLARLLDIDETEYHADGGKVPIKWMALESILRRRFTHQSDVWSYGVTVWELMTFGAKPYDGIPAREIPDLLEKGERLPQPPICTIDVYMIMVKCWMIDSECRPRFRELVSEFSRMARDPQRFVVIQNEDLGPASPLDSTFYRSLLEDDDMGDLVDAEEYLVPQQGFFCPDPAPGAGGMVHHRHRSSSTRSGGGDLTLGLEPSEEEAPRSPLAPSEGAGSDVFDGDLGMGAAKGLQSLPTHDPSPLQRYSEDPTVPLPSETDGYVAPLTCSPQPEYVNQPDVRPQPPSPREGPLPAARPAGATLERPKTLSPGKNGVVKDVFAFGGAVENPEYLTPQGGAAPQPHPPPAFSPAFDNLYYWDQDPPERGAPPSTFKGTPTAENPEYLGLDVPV

[3] = SK-BR-3 cell growth inhibitors, pilot screen, 24 h, human (AID 572;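 active = viability at or below 10% of carrier control in both of two separate runs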;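 note: compound exposure lasted between 18 and 24 h rather than exactly 24 h; 100% = carrier-treated control wells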); settings: SK-BR-3 viability, CellTiter-Glo luminescence, at 10 µM, stronger effect = lower value
[4] = HUVEC growth inhibition – cell-based, human, primary screen (AID 575;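 active = viability at or below 30% in both replicate assays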;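 note: 100% = median of untreated cell wells with 0.1% DMSO on each plate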); settings: HUVEC proliferation, CellTiter-Glo luminescence, 72 h; at 10 µM; stronger effect = lower value
[5] = growth inhibitors of H69AR lung tumor, primary screen, human, duplicate replicates (AID 580;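 active = viability at or under a set limit in both replicates, limit being median viability minus 3 SD, cut at about 48% in these data, passing the limit was not always enough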;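 note: 100% = mean luminescence of untreated wells and 0% = no signal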); settings: H69AR lung tumor cells viability, ATP luminescence, 72 h; at 10 µM; stronger effect = lower value
[6] = reversal of MRP1-mediated doxorubicin resistance, pilot screen, H69AR cells, doxorubicin co-treatment (AID 601;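 active = viability loss from added drug above about 55%, and viability with drug at most 40%, in both replicates, limit read from the data, passing the limit was not always enough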); settings: CellTiter-Glo, 72 h, at 10 µM; for differential viability (reversal): stronger effect = higher value
[7] = 384-well plate pilot, post-Golgi transport modulator project, inhibition of yeast transport mutant growth (AID 636; in the data active = inhibition above about 31%); settings: absorbance 615 nm, about 18 h, stronger effect = higher value
[8] = growth suppression of yeast trafficking mutant, preliminary HTS, modulators of trafficking downstream of Golgi apparatus project, 1536-format plate, OD 615 nm (AID 637); settings: yeast transport mutant growth, absorbance 615 nm, 18 h; stronger effect = higher value
[9] = OD615 S. cerevisiae growth inhibition, permissive medium, pilot counter-assay, permissive growth control for S. cerevisiae lifespan shortening project (AID 705;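 active = growth inhibition above 25% in both replicates, a cutoff set 3 SD above the mean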); settings: OD615, 24 h, at 10 µM, stronger effect = higher value
[10] = Restrictive medium S. cerevisiae growth inhibition, OD615, pilot screen of yeast lifespan reduction project, restrictive growth control (AID 706;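 active = growth inhibition above a set limit, 3 SD over mean compound inhibition, in both replicates, cut at about 43% in these data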;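 note: modified DeaD lifespan yeast strain shifted to restrictive glucose medium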); settings: OD615, 48 h, at 10 µM, stronger effect = higher value
[11] = viability gain of MRP-1-high H69AR cells under doxorubicin, pilot screen, MRP-1 activator project, CellTiter-Glo, duplicate (AID 807;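 active = viability increase at or above a cutoff of the median across tested compounds plus 3 SD, cut at about 8.5% in these data, passing the limit was not always enough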;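 note: compound pretreatment 18-22 h then 72 h combined with doxorubicin; 0% = doxorubicin alone and 100% = vehicle without doxorubicin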); settings: H69AR viability with doxorubicin, CellTiter-Glo luminescence; at 10 µM; stronger effect = higher value
[12] = growth suppression of beta-catenin knockout HCT116, pilot screen, human colon tumor cells (AID 823;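 active = cell viability at or below a set limit in both duplicate runs, the limit being the all-compound median minus 4 SD, cut at about 23% in these data, passing the limit was not always enough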;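 note: 0% = wells killed by 20 µM Hyamine and 100% = untreated DMSO cell wells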); settings: CellTiter-Glo, 60 h, at 10 µM, stronger effect = lower value
[13] = growth suppression of PTEN-deleted HCT116, pilot screen, cell-based, HCT116 clonal line, CellTiter-Glo (AID 824;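 active = viability at or below 27.92% in each of two runs, the all-compound median minus 4 SD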;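 note: 0% = 20 µM Hyamine control and 100% = vehicle cell control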); settings: 60 h, at 10 µM, stronger effect = lower value
[14] = inhibitors of the yeast RAM network, pilot screen, dse1pr::URA3 reporter, 5-FOA selection (AID 869;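 active = inhibition over a set limit, the all-compound mean plus 3 SD, in both replicate runs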;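 note: 0% = DMSO wells with no growth and 100% = 10 µM 1-NA-PP1 with full growth; RAM network block rescues cells from 5-FOA so hits raise OD615 growth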); settings: S. cerevisiae dse1pr::URA3 5-FOA growth, OD615, 2 d; at 10 µM; stronger effect = higher value; strain carries analog-sensitive mutant Cbk1 kinase
[15] = RAM signaling pathway blockade in yeast – S. cerevisiae, Pdr1DBD-CYC8 efflux-inhibited sensitized strain, primary screen (AID 1298;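 active = RAM network inhibition above 8.4% in each of two replicates, 3 SD over the compound average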;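 note: 0% = DMSO untreated cells without growth and 100% = 10 µM 1-NA-PP1 full growth; higher means more yeast growth rescued from 5-FOA killing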); settings: S. cerevisiae cbk1-as DSE1-URA3 strain, 5-FOA growth OD615, 2 d; at 50 µM; stronger effect = higher value
[16] = H69AR cells + 2 uM doxorubicin, measured here: viability with 2 uM doxorubicin, stronger effect = lower value
[17] = H69AR cells, compound alone cytotoxicity

CCN(CC)c1ccc(NC(=O)CN2C(=O)CC(C)(C)S(=O)(=O)c3ccccc32)c(C)c1
102%: viability [1]
inactive: Her2 level [2] 111% | viability [3] 102% | viability [4] 102% | viability [5] 84.8% | differential viability (reversal) ([6]; H69AR cells + 2 uM doxorubicin) -7.56% | inhibition [7] -4.8% | inhibition [8] 0.83% | growth inhibition [9] -6.69% | growth inhibition [10] -16.1% | viability increase [11] -4.31% | viability [12] 63.6% | viability [13] 78.1% | inhibition [14] 1.72% | RAM network inhibition [15] 3.26%
84.8%: viability [6, 17]
92.4%: viability [6, 16]

CC1CC(NC(=O)c2cnc3n(c2=O)CCS3)CC(C)(C)C1 (stereo not given)
85.6%: viability [6, 16]
inactive: Her2 level [2] 108% | viability [3] 83.5% | viability [4] 85.8% | viability [5] 91.7% | differential viability (reversal) ([6]; H69AR cells + 2 uM doxorubicin) 6.09% | inhibition [7] -4.13% | inhibition [8] -3% | growth inhibition [9] -8.98% | growth inhibition [10] -8.4% | viability increase [11] -0.41% | viability [12] 99% | viability [13] 90% | inhibition [14] 0.545% | RAM network inhibition [15] 0.68%
83.5%: viability [1]
91.7%: viability [6, 17]

CCn1cc(C(=O)NCc2ccccc2OC)c(=O)c2cc(S(=O)(=O)N(C)C)ccc21
77.6%: viability [6, 17]
78.5%: viability [1]
inactive: Her2 level [2] 89% | viability [3] 78.5% | viability [4] 78.3% | viability [5] 77.6% | differential viability (reversal) ([6]; H69AR cells + 2 uM doxorubicin) 9.22% | inhibition [7] -5.6% | inhibition [8] 0.17% | growth inhibition [9] -8.34% | growth inhibition [10] -17.1% | viability increase [11] -5.34% | viability [12] 87.1% | viability [13] 85.5% | inhibition [14] 1.88% | RAM network inhibition [15] 2.36%
68.4%: viability [6, 16]

c1ccc(-c2cn3cccnc3n2)cc1
101%: viability [6, 17]
90.4%: viability [6, 16]
118%: viability [1]
inactive: Her2 level [2] 88.5% | viability [3] 118% | viability [4] 106% | viability [5] 101% | differential viability (reversal) ([6]; H69AR cells + 2 uM doxorubicin) 10.5% | inhibition [7] -6.45% | inhibition [8] -0.73% | growth inhibition [9] -10.6% | growth inhibition [10] -27% | viability increase [11] 0.59% | viability [12] 110% | viability [13] 100% | inhibition [14] 3.13% | RAM network inhibition [15] 1.13%

COc1ccc(-c2[nH]c(-c3cccc(OC)c3)nc2SCC(=O)NCc2ccco2)cc1
inactive: Her2 level [2] 85.5% | viability [3] 95.5% | viability [4] 62.5% | viability [5] 71% | differential viability (reversal) ([6]; H69AR cells + 2 uM doxorubicin) -2.42% | inhibition [7] -2.67% | inhibition [8] -0.33% | growth inhibition [9] -9.19% | growth inhibition [10] 1.65% | viability increase [11] -4.56% | viability [12] 93.3% | viability [13] 90.3% | inhibition [14] 1.09% | RAM network inhibition [15] 11.2%
95.5%: viability [1]
73.4%: viability [6, 16]
71%: viability [6, 17]

COc1cc2c(cc1OC)-c1nnc(-c3cccs3)n1C(C)(C)C2
99.1%: viability [6, 16]
102%: viability [6, 17]
inactive: Her2 level [2] 95.5% | viability [3] 64.5% | viability [4] 114% | viability [5] 102% | differential viability (reversal) ([6]; H69AR cells + 2 uM doxorubicin) 2.48% | inhibition [7] 0.13% | inhibition [8] -4.17% | growth inhibition [9] -11.8% | growth inhibition [10] -8.72% | viability increase [11] -2.78% | viability [12] 90.4% | viability [13] 80.6% | inhibition [14] 0.115% | RAM network inhibition [15] 0.94%
64.5%: viability [1]

CCN1C(=O)c2ccccc2S(=O)(=O)c2ccc(C(=O)NCc3cccnc3)cc21
inactive: Her2 level [2] 114% | viability [3] 95.5% | viability [4] 85.6% | viability [5] 91.5% | differential viability (reversal) ([6]; H69AR cells + 2 uM doxorubicin) -0.065% | inhibition [7] 0.93% | inhibition [8] 8.5% | growth inhibition [9] -2.51% | growth inhibition [10] -4.21% | viability increase [11] -2.25% | viability [12] 93.4% | viability [13] 90.4% | inhibition [14] 0.65% | RAM network inhibition [15] 1.98%
91.6%: viability [6, 16]
91.5%: viability [6, 17]
95.5%: viability [1]

CCCCSc1nc(CCC)cc(=O)[nH]1
88.5%: viability [6, 16]
inactive: Her2 level [2] 118% | viability [3] 86.5% | viability [4] 91.9% | viability [5] 88.2% | differential viability (reversal) ([6]; H69AR cells + 2 uM doxorubicin) -0.345% | inhibition [7] 2.05% | inhibition [8] -12.5% | growth inhibition [9] -14.4% | growth inhibition [10] -14.4% | viability increase [11] -1.29% | viability [12] 99.6% | viability [13] 104% | inhibition [14] 0.635% | RAM network inhibition [15] 6.04%
88.2%: viability [6, 17]
86.5%: viability [1]

CC1CCN(S(=O)(=O)c2cccc(C(=O)Nc3ccccn3)c2)CC1
inactive: Her2 level [2] 104% | viability [3] 86% | viability [4] 86.7% | viability [5] 94.3% | differential viability (reversal) ([6]; H69AR cells + 2 uM doxorubicin) -2.55% | inhibition [7] 4.1% | inhibition [8] 1.83% | growth inhibition [9] 8.12% | growth inhibition [10] 3.79% | viability increase [11] -1.96% | viability [12] 93.9% | viability [13] 97.7% | inhibition [14] -0.08% | RAM network inhibition [15] 4.54%
96.8%: viability [6, 16]
94.3%: viability [6, 17]
86%: viability [1]

Nc1cccc2c1C(=O)N(c1ccccc1)C2=O
inactive: Her2 level [2] 97% | viability [3] 95% | viability [4] 91.4% | viability [5] 98.8% | differential viability (reversal) ([6]; H69AR cells + 2 uM doxorubicin) 14.7% | inhibition [7] -3.87% | inhibition [8] -1.48% | growth inhibition [9] -10.6% | growth inhibition [10] -8.73% | viability increase [11] -2.17% | viability [12] 106% | viability [13] 95.2% | inhibition [14] 1.5% | RAM network inhibition [15] 0.47%
84.1%: viability [6, 16]
95%: viability [1]
98.8%: viability [6, 17]
